PINK1 modulator: PINK1 expression modulation | PINK1 immunofluorescence, high-content cytometry, 24 h | Potency, µM (titrated, usually from 76.6 µM), most hits filed as activators | hit rate 0.2% among 410,000 | AID 624263; active means well fitted activation curve with a large enough effect; inconclusive means small, poorly fitted or top-dose-only effect; cell line not stated here; further: nearly all actives have a fitted effect of over 65% in size
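A stable cell line was treated with compounds at 5 concentrations for 24 hours, with CCCP as control. PINK1 levels and mitochondrial localization were measured by immunofluorescence with mitochondrial, cell and nuclear markers after fixation, read by laser-scanning cytometry.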
KB-V1 cytotox: KB-V1 MDR subline cytotoxicity; AID 1347076; hit rate 3.4% among 400,000; KB-V1 MDR cells viability, CellTiter-Glo, 72 h; Potency, µM (highest dose often 46.1 µM), hits mostly cytotoxic; further: nearly all actives have a fitted effect of over 60% in size
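KB-V1 cells (P-gp-expressing MDR subline of KB-3-1) in phenol-red-free DMEM with 10% FBS were exposed to library compounds over a concentration series for 72 h at 37 degrees C. Viability read by CellTiter-Glo luminescence; concentration-effect curves fitted after normalization.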
MCF10A rereplic: inducers of DNA re-replication in MCF 10A breast cells. MCF 10A DNA re-replication, Hoechst nuclear intensity, 48 h. Potency, µM (highest dose often 46.1 µM), actives largely listed as activators. hit rate 2.9% among 350,000; further: nearly all actives have a fitted effect of over 50% in size
KB-3-1 cytotox: kills parental KB-3-1 adenocarcinoma cells | AID 1347075 | hit rate 1.4% among 400,000 | Potency, µM (titrated, usually from 46.1 µM), most hits filed as cytotoxic | KB-3-1 viability, CellTiter-Glo ATP luminescence, 72 h; further: nearly all actives have a fitted effect of over 60% in size
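72 h, 37 °C compound treatment of KB-3-1 parental cells; CellTiter-Glo added, 10 min, luminescence read. Data corrected against DMSO-only plates and normalized before curve fitting.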
ALOX12 inh: inhibitors of human 12S-lipoxygenase ALOX12; purified 12hLO, xylenol orange hydroperoxide absorbance; hit rate 1.1% among 580,000; Potency, µM (top dose mostly 108 µM), hits mostly inhibitors; P18054
Target sequence (P18054 whole entry, looked up): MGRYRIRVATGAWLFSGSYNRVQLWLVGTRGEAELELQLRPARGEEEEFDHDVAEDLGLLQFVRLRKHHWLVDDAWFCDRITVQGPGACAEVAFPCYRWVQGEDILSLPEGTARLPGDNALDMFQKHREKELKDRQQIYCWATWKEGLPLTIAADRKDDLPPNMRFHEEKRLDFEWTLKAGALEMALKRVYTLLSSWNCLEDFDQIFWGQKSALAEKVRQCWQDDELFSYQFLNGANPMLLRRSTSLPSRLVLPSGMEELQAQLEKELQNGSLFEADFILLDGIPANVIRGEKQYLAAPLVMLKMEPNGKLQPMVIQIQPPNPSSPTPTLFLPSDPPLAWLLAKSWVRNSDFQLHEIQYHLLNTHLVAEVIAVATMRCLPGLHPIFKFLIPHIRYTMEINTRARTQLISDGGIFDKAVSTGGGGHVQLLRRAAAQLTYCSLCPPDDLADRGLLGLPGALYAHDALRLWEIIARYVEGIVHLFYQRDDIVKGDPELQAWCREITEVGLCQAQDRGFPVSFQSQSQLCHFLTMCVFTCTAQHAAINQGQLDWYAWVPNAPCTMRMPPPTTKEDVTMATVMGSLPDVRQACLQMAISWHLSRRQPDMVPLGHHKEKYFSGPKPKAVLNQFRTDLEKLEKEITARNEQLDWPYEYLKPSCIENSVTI
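Purified human 12hLO (150 nM final) in 25 mM Hepes, 0.01% Triton X-100, pH 7.0 was preincubated 15 min at room temperature with compound. Then 40 uM arachidonic acid was added, 30 min. Hydroperoxide was read by Fe-XO absorbance ratio 573/405 nm.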
SW480 rerep: inducers of DNA re-replication in SW480 colon cancer cells. AID 624297. Potency, µM (series often up to 46.1 µM), usual class: activators. hit rate 1.8% among 340,000. SW480 DNA re-replication, Hoechst DNA content imaging, 48 h; further: nearly all actives have a fitted effect of over 55% in size
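Image-based DNA-content assay: after two days of treatment, nuclei were labelled with the DNA dye Hoechst and imaged, and hits were compounds raising the count of nuclei showing high fluorescence intensity.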
A number is an active result; ! = a repeat was not active; [ ] = another dose, or the depositor's remark. In the library only some 5.8% were active in any assay of this set; here they are far more common. Unless noted, the call rests on the fitted dose curve; in most records, active means well fitted curve in the direction sought with a large enough effect; inconclusive means small, poorly fitted or top-dose-only effect, or another doubt; inactive means no such curve, though single readings can be large; an effect the other way counts as inactive or inconclusive.

CCc1ccc(Nc2nnc(SCC(=O)Nc3sccc3C(N)=O)s2)cc1 was read as PINK1 modulator inactive, KB-V1 cytotox inconclusive, MCF10A rereplic 16.4µM, KB-3-1 cytotox inconclusive, ALOX12 inh inactive and SW480 rerep inconclusive.
CCc1ccc(N2CSC3=C(C#N)C(c4cccs4)CC(=O)N3C2)cc1 (stereo unspecified) was read as PINK1 modulator inactive, KB-V1 cytotox inactive, MCF10A rereplic inactive[0.0737 µM], KB-3-1 cytotox inactive and SW480 rerep inactive.
`Cc1ccc(S(=O)(=O)N2CCN(C(=O)CNC(=O)c3ccc4c(c3)OCO4)CC2)cc1` gave ALOX12 inh inactive.
`CC(=O)/C(=N/Nc1ccccc1Cl)Sc1nnc(C(O)c2ccccc2)n1-c1ccccc1` (stereo unspecified) gave PINK1 modulator inactive, KB-V1 cytotox 16µM, MCF10A rereplic inactive, KB-3-1 cytotox inactive, ALOX12 inh inconclusive and SW480 rerep inactive.
For COc1ccc(-c2cc(-c3cccs3)nc(OC)c2C#N)cc1OC the results were PINK1 modulator inactive, KB-V1 cytotox 4.61µM, MCF10A rereplic 6.51µM, KB-3-1 cytotox inconclusive, ALOX12 inh inactive and SW480 rerep inconclusive.
For N#C/C(=N\Nc1ccc(S(=O)(=O)N2CCc3ccccc32)cc1)C(N)=S the results were PINK1 modulator inconclusive, KB-V1 cytotox inactive, MCF10A rereplic inactive, KB-3-1 cytotox inconclusive, ALOX12 inh 16µM and SW480 rerep inactive.
For COc1cc(-c2ccc(NC(C)=O)c(OC)c2)ccc1NC(C)=O the results were PINK1 modulator inactive, KB-V1 cytotox inactive, MCF10A rereplic inactive, KB-3-1 cytotox inactive, ALOX12 inh inactive and SW480 rerep inactive.
`CCNC(=O)N1CCN(CCCC(c2ccc(F)cc2)c2ccc(F)cc2)CC1` gave PINK1 modulator inactive, KB-V1 cytotox inconclusive, MCF10A rereplic inconclusive, KB-3-1 cytotox inactive, ALOX12 inh 35.5µM and SW480 rerep inactive.
For CC1CCN(c2ccc(NC(=O)c3cccnc3Cl)cc2)CC1 the results were PINK1 modulator inactive, KB-V1 cytotox inactive, MCF10A rereplic inactive, KB-3-1 cytotox inactive, ALOX12 inh inactive and SW480 rerep inactive.
Screening COc1ccc(N(CC(=O)NCCSC2CCCCC2)S(=O)(=O)c2ccccc2)cc1OC returned PINK1 modulator inactive, MCF10A rereplic inactive, ALOX12 inh inactive and SW480 rerep inactive.
Screening CC1(C)CC(=O)C2=C(C1)N(c1ccccc1)C(N)=C(C#N)C2c1ccsc1 (stereo unspecified) returned PINK1 modulator inactive, KB-V1 cytotox inactive, MCF10A rereplic inactive, KB-3-1 cytotox inactive, ALOX12 inh inactive and SW480 rerep inactive.
For CCCCCc1ccnc(CC(=O)c2ccc(OC)cc2)c1 the results were PINK1 modulator inactive, KB-V1 cytotox inactive, MCF10A rereplic inactive, KB-3-1 cytotox 23µM, ALOX12 inh inconclusive and SW480 rerep inactive.
Screening CCCN1CCN(C(=O)c2cc(COc3ccc4ncccc4c3)on2)CC1 returned PINK1 modulator inactive, KB-V1 cytotox inconclusive, MCF10A rereplic inactive, KB-3-1 cytotox inconclusive, ALOX12 inh inactive and SW480 rerep inactive.
Screening O=C(CCc1nc2ccccc2c(=O)[nH]1)Nc1ccc(N2CCCCC2)cc1 returned PINK1 modulator inactive, KB-V1 cytotox inactive, MCF10A rereplic inactive, KB-3-1 cytotox inactive, ALOX12 inh inactive and SW480 rerep inactive.
For CCOc1cc(N2CCOCC2)c(OCC)cc1NC(=O)CSc1ncccc1C(=O)O the results were PINK1 modulator inactive, KB-V1 cytotox inactive, MCF10A rereplic inactive, KB-3-1 cytotox inactive, ALOX12 inh 11µM and SW480 rerep inactive.
CNC(=O)CNC(=O)c1ccc(F)cc1Br was read as ALOX12 inh inactive.
CC(=O)Nc1c(-c2ccccc2)c(C)nn1-c1ccc(C(=O)NCc2ccccn2)cc1 was read as ALOX12 inh inactive.
For Cc1cccc(Cn2c(Sc3ncccn3)nc3c2c(=O)[nH]c(=O)n3C)c1 the results were ALOX12 inh inactive.
For COc1ccc(S(=O)(=O)Nc2cc3c(C(C)=O)c(C)oc3c3ccccc23)cc1 the results were PINK1 modulator inactive, KB-V1 cytotox 2.1µM, MCF10A rereplic inconclusive, KB-3-1 cytotox 2.1µM, ALOX12 inh inactive and SW480 rerep 5.2µM.
`CCOC(=O)N1CCN(c2ccc(S(=O)(=O)N(Cc3ccccc3)Cc3ccccc3)cn2)CC1` gave PINK1 modulator inactive, KB-V1 cytotox 5.8µM, MCF10A rereplic inactive, KB-3-1 cytotox inactive, ALOX12 inh inactive and SW480 rerep inactive.
`COc1ccc(Cl)cc1C(=O)Nc1ccccc1N1CCN(C)CC1` gave PINK1 modulator inactive, KB-V1 cytotox 5.8µM, MCF10A rereplic inactive, KB-3-1 cytotox inactive, ALOX12 inh inactive and SW480 rerep inactive.
`CCc1ccc(/C=C(/C#N)C(=O)c2c(C)[nH]c3ccccc23)cc1` gave ALOX12 inh 14µM.
Cc1nc2c(-c3ccccc3)c[nH]n2c(=O)c1Cc1ccccc1 was read as PINK1 modulator inactive, KB-V1 cytotox inconclusive, MCF10A rereplic inconclusive, KB-3-1 cytotox 11.6µM, ALOX12 inh inactive and SW480 rerep inactive.
`Cc1ccc2c(CC(=O)NCc3ccco3)coc2c1C` gave PINK1 modulator inactive, KB-V1 cytotox 5.8µM, MCF10A rereplic 11.6µM, KB-3-1 cytotox 7.31µM, ALOX12 inh inactive and SW480 rerep inconclusive.
Screening Cc1nc2ccccc2n1CC(O)COc1ccc(Br)cc1 (stereo unspecified) returned PINK1 modulator inactive, KB-V1 cytotox 13µM, MCF10A rereplic inactive, KB-3-1 cytotox inconclusive, ALOX12 inh inactive and SW480 rerep inactive.
For COCC(C)NC(=O)Cc1n[nH]c(=O)c2ccccc12 (stereo unspecified) the results were ALOX12 inh inactive.
Screening c1ccc(CCc2nn3c(Cn4cnc5ccccc54)nnc3s2)cc1 returned PINK1 modulator inactive, KB-V1 cytotox 18µM, MCF10A rereplic inactive, KB-3-1 cytotox inconclusive, ALOX12 inh inconclusive and SW480 rerep inactive.
`COc1ccc2cc(C(=O)N(C)C3CCS(=O)(=O)C3)[nH]c2c1` (stereo unspecified) gave ALOX12 inh inactive.
For CCn1c(-c2c[nH]c3ccccc23)n[nH]c1=S the results were PINK1 modulator inactive, KB-V1 cytotox inconclusive, MCF10A rereplic inactive, KB-3-1 cytotox inactive, ALOX12 inh inconclusive and SW480 rerep inactive.
For CCOC(=O)c1c(C)[nH]c(C(=O)NNC(=O)c2ccccc2F)c1C the results were PINK1 modulator inactive, KB-V1 cytotox inactive, MCF10A rereplic inactive, KB-3-1 cytotox inactive, ALOX12 inh inactive and SW480 rerep inactive.
CCOC(=O)/C=c1/s/c(=C\c2c(OC)ccc3ccccc23)c(=O)n1CC(=O)NCC1CCCO1 (stereo unspecified) was read as PINK1 modulator inactive, KB-V1 cytotox 4.6µM, MCF10A rereplic inconclusive, KB-3-1 cytotox inconclusive, ALOX12 inh inconclusive and SW480 rerep 15µM.
For CC1CCCCN1CCNC(=O)c1ccc2c(=O)n(CCc3ccccc3)c(=O)[nH]c2c1 (stereo unspecified) the results were PINK1 modulator inactive, KB-V1 cytotox inactive, MCF10A rereplic inactive, KB-3-1 cytotox 21µM, ALOX12 inh inactive and SW480 rerep inactive.
COc1ccc(CCNC(=O)Cc2c(C)c3ccc(O)c(C)c3oc2=O)cc1 was read as ALOX12 inh inactive.
O=C1CC(N(CCc2ccccc2)C(=S)Nc2ccccc2)C(=O)N1c1ccc(F)cc1 (stereo unspecified) was read as PINK1 modulator inconclusive, KB-V1 cytotox inactive, MCF10A rereplic 18µM, KB-3-1 cytotox inconclusive, ALOX12 inh inactive and SW480 rerep inactive.
Screening Cc1cc(C)c2c(CN3CCN(Cc4ccccc4)CC3)cc(=O)oc2c1 returned PINK1 modulator inactive, KB-V1 cytotox inactive, MCF10A rereplic inactive, KB-3-1 cytotox inactive, ALOX12 inh 14µM! and SW480 rerep inactive.
Screening CC(C)(CNC(=O)C1CCCCC1C(F)(F)F)C(N)=O (stereo unspecified) returned ALOX12 inh inactive.

Source: PubChem
